# In the supplement of paper PMC10849652:
# The full data set covers some 7,900 targets. This sample favours those with a hit. About 0.6% of all pairs of compound and target were hits.
# Compound: c1cn2cc(-c3ccc4cn[nH]c4c3)nc(Nc3ccc(N4CCOCC4)cc3)c2n1 [entospletinib]
# Experiment: log2 fold change, soluble protein after heating vs DMSO (PISA); higher = thermal stabilisation; K562 cells, 10 uM, 30 min; active = over 0.2 and 3.5 SD of the protein, either way, in both replicates (recomputed)
# How it was run: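 K562 cells (2×10^6 cells/mL) were treated with 10 μM compound for 30 min, and aliquots were heated for 3 min over 48°C-58°C. Pooled aliquots were extracted in PBS with 0.5% NP-40 at 4°C, and the supernatant after 21,000xg for 90 min was measured by TMTpro 16plex LC-MS/MS with channel sums equalised. Reported thermal stability, relative to control samples and from duplicates, is a log2 fold change.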
# UniProt Q9Y6Y8, sequence (Q9Y6Y8 whole entry, looked up): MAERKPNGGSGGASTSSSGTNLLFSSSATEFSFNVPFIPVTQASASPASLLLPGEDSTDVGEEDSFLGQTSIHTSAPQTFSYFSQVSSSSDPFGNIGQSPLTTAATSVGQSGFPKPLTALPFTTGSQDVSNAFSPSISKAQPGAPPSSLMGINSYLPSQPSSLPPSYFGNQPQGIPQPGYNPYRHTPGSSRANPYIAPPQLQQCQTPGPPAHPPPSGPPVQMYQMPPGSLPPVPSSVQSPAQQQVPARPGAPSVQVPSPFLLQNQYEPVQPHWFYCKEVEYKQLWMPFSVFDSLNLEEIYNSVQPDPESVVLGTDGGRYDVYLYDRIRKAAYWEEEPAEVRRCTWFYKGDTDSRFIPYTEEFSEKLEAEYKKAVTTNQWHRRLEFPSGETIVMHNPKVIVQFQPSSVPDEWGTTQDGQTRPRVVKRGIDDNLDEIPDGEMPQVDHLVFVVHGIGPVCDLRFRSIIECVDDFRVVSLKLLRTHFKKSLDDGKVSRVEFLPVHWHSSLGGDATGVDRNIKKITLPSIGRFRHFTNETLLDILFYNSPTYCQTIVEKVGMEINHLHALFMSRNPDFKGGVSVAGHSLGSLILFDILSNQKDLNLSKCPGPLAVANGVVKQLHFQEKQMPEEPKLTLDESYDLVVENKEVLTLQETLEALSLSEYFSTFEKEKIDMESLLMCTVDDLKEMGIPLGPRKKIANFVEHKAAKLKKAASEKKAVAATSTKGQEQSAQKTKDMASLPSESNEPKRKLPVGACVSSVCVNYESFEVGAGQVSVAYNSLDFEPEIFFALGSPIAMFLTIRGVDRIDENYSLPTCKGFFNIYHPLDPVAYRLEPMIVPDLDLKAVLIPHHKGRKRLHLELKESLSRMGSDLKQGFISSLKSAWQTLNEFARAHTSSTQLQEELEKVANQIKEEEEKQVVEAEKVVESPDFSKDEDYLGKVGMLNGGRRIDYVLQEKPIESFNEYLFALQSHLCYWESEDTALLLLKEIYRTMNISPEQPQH
# UniProt Q6R327, sequence (Q6R327 whole entry, looked up): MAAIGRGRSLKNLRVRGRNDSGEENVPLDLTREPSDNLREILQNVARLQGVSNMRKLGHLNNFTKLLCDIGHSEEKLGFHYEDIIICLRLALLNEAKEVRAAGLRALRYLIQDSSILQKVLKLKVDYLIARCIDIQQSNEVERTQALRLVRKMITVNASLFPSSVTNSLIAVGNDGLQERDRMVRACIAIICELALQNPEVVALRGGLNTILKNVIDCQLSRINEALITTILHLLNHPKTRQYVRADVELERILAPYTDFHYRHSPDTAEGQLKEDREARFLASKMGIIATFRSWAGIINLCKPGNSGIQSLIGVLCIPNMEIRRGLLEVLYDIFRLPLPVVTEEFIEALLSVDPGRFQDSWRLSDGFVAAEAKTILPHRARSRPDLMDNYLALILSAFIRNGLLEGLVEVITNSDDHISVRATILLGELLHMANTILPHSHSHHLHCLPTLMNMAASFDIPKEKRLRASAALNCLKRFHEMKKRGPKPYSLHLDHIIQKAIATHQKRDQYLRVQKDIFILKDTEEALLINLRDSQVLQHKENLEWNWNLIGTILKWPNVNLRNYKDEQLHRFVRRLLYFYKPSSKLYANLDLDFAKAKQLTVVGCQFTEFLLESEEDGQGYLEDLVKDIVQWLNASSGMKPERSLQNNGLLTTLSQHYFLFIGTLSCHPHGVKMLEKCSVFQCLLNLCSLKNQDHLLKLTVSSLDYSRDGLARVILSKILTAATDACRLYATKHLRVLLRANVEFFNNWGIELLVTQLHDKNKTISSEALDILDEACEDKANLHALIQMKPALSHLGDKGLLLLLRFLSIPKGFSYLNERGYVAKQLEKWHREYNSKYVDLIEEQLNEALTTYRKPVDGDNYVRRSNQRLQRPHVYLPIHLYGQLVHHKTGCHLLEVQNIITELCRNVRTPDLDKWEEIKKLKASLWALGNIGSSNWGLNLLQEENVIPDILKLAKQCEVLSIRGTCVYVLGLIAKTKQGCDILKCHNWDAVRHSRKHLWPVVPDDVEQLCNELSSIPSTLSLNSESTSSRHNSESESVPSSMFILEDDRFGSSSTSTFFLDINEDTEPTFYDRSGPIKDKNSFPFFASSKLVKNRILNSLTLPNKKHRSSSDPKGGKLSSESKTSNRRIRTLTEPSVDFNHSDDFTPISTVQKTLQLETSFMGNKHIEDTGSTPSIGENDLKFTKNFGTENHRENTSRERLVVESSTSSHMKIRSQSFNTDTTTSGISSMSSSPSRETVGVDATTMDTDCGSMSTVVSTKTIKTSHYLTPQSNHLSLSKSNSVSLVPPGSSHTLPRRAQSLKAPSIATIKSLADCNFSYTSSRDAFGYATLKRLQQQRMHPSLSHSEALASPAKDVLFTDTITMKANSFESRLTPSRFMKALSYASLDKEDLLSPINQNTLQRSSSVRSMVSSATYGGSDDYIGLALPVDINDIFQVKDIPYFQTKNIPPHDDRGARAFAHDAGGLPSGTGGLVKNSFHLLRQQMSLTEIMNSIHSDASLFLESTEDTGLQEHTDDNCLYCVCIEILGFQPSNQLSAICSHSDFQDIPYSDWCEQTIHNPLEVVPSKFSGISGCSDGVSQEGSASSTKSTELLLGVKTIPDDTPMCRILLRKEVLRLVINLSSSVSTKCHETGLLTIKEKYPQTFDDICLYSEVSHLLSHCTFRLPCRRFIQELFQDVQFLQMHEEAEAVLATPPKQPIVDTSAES
# UniProt Q01196, sequence (Q01196 whole entry, looked up): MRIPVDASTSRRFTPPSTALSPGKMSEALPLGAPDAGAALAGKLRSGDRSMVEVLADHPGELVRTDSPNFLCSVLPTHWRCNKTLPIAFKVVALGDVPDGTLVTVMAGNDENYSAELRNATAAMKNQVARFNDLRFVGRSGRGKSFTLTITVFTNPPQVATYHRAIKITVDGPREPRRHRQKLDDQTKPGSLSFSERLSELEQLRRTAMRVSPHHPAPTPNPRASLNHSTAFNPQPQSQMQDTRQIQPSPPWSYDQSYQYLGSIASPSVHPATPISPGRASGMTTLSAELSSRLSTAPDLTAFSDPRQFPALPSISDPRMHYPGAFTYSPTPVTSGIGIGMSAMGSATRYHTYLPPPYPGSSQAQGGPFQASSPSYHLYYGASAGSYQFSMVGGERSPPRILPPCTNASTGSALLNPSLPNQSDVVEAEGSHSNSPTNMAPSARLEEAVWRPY
# UniProt Q14493, sequence (Q14493 whole entry, looked up): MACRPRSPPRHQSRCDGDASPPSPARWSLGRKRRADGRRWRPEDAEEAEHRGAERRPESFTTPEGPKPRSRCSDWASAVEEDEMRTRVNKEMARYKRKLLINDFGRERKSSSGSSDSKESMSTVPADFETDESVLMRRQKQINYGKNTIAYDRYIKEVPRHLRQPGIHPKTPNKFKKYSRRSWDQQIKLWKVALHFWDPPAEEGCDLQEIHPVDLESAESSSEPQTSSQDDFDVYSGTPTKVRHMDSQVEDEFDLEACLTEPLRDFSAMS
# UniProt P63208, sequence (P63208 whole entry, looked up): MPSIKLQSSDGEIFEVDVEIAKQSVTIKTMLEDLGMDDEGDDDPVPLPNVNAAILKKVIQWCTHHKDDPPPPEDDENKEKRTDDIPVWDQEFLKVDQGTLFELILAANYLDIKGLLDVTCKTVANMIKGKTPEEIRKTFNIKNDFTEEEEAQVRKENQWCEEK
# UniProt Q8TD22, sequence (Q8TD22 whole entry, looked up): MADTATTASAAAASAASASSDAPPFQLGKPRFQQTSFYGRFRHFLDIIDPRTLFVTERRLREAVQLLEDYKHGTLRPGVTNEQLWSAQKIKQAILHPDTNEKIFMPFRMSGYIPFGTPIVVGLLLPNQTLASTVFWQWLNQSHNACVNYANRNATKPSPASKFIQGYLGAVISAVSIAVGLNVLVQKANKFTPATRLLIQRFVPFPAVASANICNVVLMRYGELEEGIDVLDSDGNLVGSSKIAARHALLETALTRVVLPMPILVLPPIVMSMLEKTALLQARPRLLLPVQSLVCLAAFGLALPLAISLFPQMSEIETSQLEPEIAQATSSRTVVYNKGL
# UniProt P51151, sequence (P51151 whole entry, looked up): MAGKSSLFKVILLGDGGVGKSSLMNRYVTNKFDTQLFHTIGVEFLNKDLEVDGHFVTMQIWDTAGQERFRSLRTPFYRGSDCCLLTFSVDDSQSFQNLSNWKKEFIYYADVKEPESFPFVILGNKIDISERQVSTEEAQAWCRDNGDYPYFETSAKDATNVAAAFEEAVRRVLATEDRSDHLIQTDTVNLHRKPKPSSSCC
row,Target,log2 fold change
1,RUNX1 isoform 8 (UniProt Q01196),0.116 (inactive)
2,RBM39 (UniProt Q14498),-0.125 (inactive)
3,RPS2 (UniProt P15880),0.08 (inactive)
4,SLBP (UniProt Q14493),-0.101 (inactive)
5,SFXN5 (UniProt Q8TD22),0.01 (inactive)
6,SIDT2 isoform 2 (UniProt Q8NBJ9),-0.003 (inactive)
7,RBM17 (UniProt Q96I25),-0.007 (inactive)
8,RPS6KA5 (UniProt O75582),-0.094 (inactive)
9,RPS20 isoform 2 (UniProt P60866),0.064 (inactive)
10,RABGAP1L isoform 3 (UniProt Q5R372),-0.021 (inactive)
11,RPS3A (UniProt P61247),0.082 (inactive)
12,SEC23IP (UniProt Q9Y6Y8),-0.06 (inactive)
13,RICTOR isoform 3 (UniProt Q6R327),0.01 (inactive)
14,RBIS (UniProt Q8N0T1),-0.031 (inactive)
15,RNF2 (UniProt Q99496),-0.003 (inactive)
16,RNF14 (UniProt Q9UBS8),0.035 (inactive)
17,RETREG3 (UniProt Q86VR2),0.015 (inactive)
18,RFC3 (UniProt P40938),-0.037 (inactive)
19,RAP1GDS1 isoform 5 (UniProt P52306),-0.025 (inactive)

row,Target,log2 fold change
1,RUFY3 isoform 3 (UniProt Q7L099),-0.046 (inactive)
2,RHEB (UniProt Q15382),-0.073 (inactive)
3,RNF187 (UniProt Q5TA31),0.027 (inactive)
4,RPS4X (UniProt P62701),0.082 (inactive)
5,RCOR3 isoform 3 (UniProt Q9P2K3),-0.088 (inactive)
6,SEPTIN5 (UniProt Q99719),-0.011 (inactive)
7,RPL38 (UniProt P63173),-0.014 (inactive)
8,RNF41 (UniProt Q9H4P4),0.044 (inactive)
9,RAB9A (UniProt P51151),-0.015 (inactive)
10,SDC3 (UniProt O75056),-0.853 (active)
11,RIPK1 (UniProt Q13546),0.135 (inactive)
12,ROR2 (UniProt Q01974),-0.025 (inactive)
13,ROMO1 (UniProt P60602),0.045 (inactive)
14,RPS14 (UniProt P62263),0.025 (inactive)
15,RAB5C isoform 2 (UniProt P51148),-0.006 (inactive)
16,RETSAT (UniProt Q6NUM9),-0.006 (inactive)
17,RPL31 (UniProt P62899),0.098 (inactive)
18,SKP1 (UniProt P63208),0.008 (inactive)
